From PubChem BioAssay
Most compounds without a hit are left out; they make up all but 4.1% or so of the library.
RecA splice inh = Mtb RecA intein splicing inhibition. inhibition, % (test concentration not listed). 0.75% of 290,000 active. cell-free RecA intein splicing, fluorescence. P9WHJ3; in the data active = inhibition above about 30%;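 also: 0% = vehicle wells and 100% = reference inhibitor control wells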
Target sequence (P9WHJ3 whole entry, looked up, canonical isoform): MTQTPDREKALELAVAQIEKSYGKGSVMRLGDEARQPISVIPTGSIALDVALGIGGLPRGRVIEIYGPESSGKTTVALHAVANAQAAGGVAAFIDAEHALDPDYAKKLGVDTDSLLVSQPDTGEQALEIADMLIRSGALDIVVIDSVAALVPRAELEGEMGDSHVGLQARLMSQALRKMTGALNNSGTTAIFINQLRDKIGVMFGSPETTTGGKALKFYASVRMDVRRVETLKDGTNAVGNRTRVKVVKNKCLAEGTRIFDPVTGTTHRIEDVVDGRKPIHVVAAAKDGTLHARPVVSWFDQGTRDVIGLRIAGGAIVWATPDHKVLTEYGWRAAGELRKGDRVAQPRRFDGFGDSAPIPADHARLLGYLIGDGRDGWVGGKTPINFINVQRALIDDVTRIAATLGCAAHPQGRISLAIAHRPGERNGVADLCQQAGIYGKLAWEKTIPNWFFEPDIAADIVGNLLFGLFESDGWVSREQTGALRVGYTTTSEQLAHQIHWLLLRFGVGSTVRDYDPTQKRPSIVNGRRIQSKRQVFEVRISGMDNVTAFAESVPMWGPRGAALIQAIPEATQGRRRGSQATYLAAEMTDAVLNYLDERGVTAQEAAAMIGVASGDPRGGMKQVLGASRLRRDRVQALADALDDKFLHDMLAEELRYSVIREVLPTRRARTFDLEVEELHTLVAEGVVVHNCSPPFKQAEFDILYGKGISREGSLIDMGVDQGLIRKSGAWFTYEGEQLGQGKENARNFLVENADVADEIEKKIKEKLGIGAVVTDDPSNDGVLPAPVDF
Vc quorum ag = induces V. cholerae light production without autoinducers; V. cholerae BH1578 lux reporter, luminescence, 6 h; activation, % at 18.7 µM; 0.16% of 350,000 active; AID 588436; in the data active = activation mostly above about 9.7%, no sharp cut-off
Rv3671c inh = inhibits the M. tuberculosis serine protease Rv3671c | P9WHR9 | inhibition, % at 5.96 µM | 0.048% of 320,000 active | AID 2606; in the data active = inhibition above about 38%;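 also: extracellular domain of Rv3671c used as enzyme; 0% = enzyme with DMSO and 100% = no enzyme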
FBA Mtb inh = Mtb fructose-bisphosphate aldolase inhibition; P9WQA3; purified M. tuberculosis FBA, fluorescence read-out; inhibition, % at 1 µM; 2.3% of 360,000 active; in the data active = inhibition above about 27%;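 also: 0% = vehicle and 100% = reference inhibitor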
GDH-TPI counter = counter-screen for M. tuberculosis FBA inhibitors: GDH-TPI coupled enzymes; GDH-TPI coupled enzyme counterscreen, NADH absorbance; inhibition, % at 4.8 µM; 1.2% of 360,000 active; in the data active = inhibition above about 30%;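 also: 0% = DMSO wells and 100% = wells lacking the enzyme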
UGM FP inh = blocks M. tuberculosis UGM enzyme. purified UGM, fluorescence polarization probe displacement. inhibition, % at 10 µM. 0.06% of 320,000 active. AID 504406; in the data active = inhibition above about 10%, passing the limit was not always enough
The depositor's hits bear a star; i = inactive; · = not tested or not shown; + = active, no number.

SMILES | RecA splice inh | Vc quorum ag | Rv3671c inh | FBA Mtb inh | GDH-TPI counter | UGM FP inh
COc1ccc(CCN2C(=O)CCC3=C2CCCC3=O)cc1OC | · | · | · | 0 | · | ·
COc1ccc2c(c1)cc(C(=O)N/N=C/c1c(O)c(C(=O)O)cc3ccccc13)n2C | -16 | -8 | 19 | -2 | 32* | -3
O=C(Nc1ccc(F)cc1)C(c1ccccc1)N1CCN(S(=O)(=O)c2ccc3ccccc3c2)CC1 (centres undefined) | -2 | i | -49 | 30* | 12 | 0
CCOCCCNC(=O)c1cccc(OC2CCN(S(C)(=O)=O)CC2)c1 | -1 | -1 | -11 | 0 | 12 | -1
CN(C)/C=C/C(=O)c1ccc(Cl)c([N+](=O)[O-])c1 | 4 | 0 | -15 | -2 | 31* | 0
CN(C)CCCn1c(N)c(C#N)c2nc3ccccc3nc21 | i | 0 | -7 | 146* | 16 | 0
CCc1cccc2c(/C=N/NC(=O)c3cccc(S(=O)(=O)Nc4ccccc4Cl)c3)c[nH]c12 | -1 | 0 | 11 | 4 | 37* | 1
CN(C)S(=O)(=O)c1cccc(NC(=S)N/N=C/c2ccc(O)c(O)c2O)c1 | 8 | 0 | · | -5 | 32* | ·
Cc1cnc(C(=O)OCC(=O)Nc2cc(-c3cc(C)c(C)cc3C)nn2-c2ccccc2)cn1 | -1 | i | 1 | 2 | 6 | 0
COc1ccc(C(=O)/C=C\N2CCOCC2)cc1 | -3 | 0 | 6 | -1 | 33* | 1
COc1cc2cnc(-c3ccccc3)cc2cc1OC | · | -8 | 3 | 6 | 16 | -2
CCN(CC)C(=O)COc1ccc(/C=N/NC(=O)c2cc(-c3ccccc3OC)nc3ccccc23)cc1OC | 2 | -1 | -6 | -1 | 42* | 3
COc1ccc(OC)c(NC(=O)C2(C)CCN2Cc2ccc(SC)cc2)c1 (centres undefined) | · | 0 | · | 1 | 0 | ·
COc1ccc(-c2cc(C(F)(F)F)n3nc(N)nc3n2)cc1 | -156 | i | -5 | + | 20 | 2
O=C(O)c1cccc(-n2c(/C=C/c3ccccc3)nc3ccccc3c2=O)c1 | 2 | -1 | -15 | 1 | 32* | 2
C[C@@H]1CN([C@@H](C)CO)C(=O)CCCn2nncc2CO[C@@H]1CN(C)C(=O)Nc1ccc(C(F)(F)F)cc1 | · | i | · | 0 | 2 | ·
C=CCNc1sc(C(=O)C(C)(C)C)c(N)c1C#N | 5 | -1 | -3 | 0 | 40* | 1
COC(=O)c1sccc1NC(=O)/C=C/C(=O)O | 0 | i | -6 | 2 | 7 | 1
Cc1cc2ncn(/N=C/c3ccc([N+](=O)[O-])s3)c2cc1C | 6 | 0 | 7 | -1 | 13 | -8
CCN(C(=O)c1cc2c(=O)n3cccc(C)c3nc2s1)C1CCCCC1 | -5 | i | -7 | 4 | 3 | 1
COc1ccc(CCN2CC(C(=O)OCC(=O)N(C)Cc3ccccc3)CC2=O)cc1OC (centres undefined) | · | i | 5 | 3 | 12 | -1
Cc1cc(=O)[nH]c(N/N=C/c2ccc(N(C)C)cc2)n1 | -8 | 0 | 3 | 14 | 35* | 4
Cc1ccc(NC(=S)/C(=C(\[O-])c2ccc(C)c([N+](=O)[O-])c2)[n+]2ccccc2)cc1C | 8 | · | -5 | · | · | 1
C=CCN(CC=C)S(=O)(=O)c1ccc(NC(=S)NC(=O)/C=C/c2ccccc2)cc1 | -1 | i | -10 | 2 | 31* | 0
C/C(=N\NC(=O)c1nc2ccccn2c1C)c1cc2ccccc2o1 | -1 | 0 | 1 | 1 | 33* | 1
SMILES | RecA splice inh | Vc quorum ag | Rv3671c inh | FBA Mtb inh | GDH-TPI counter | UGM FP inh
Cn1c(CC(=O)NNC(=O)c2cccnc2)nc2ccccc21 | · | 20* | -6 | 0 | 10 | 3
CN(C)/C=C1/N=C(c2ccccc2)OC1=O | 4 | i | 2 | 0 | 52* | 1
Cc1cc(NCCCN2CCOCC2)n2c(nc3ccccc32)c1C#N | -144 | i | -7 | + | 3 | 2
CCC(c1nnc(SCC(=O)NCC2CCCO2)n1Cc1ccccc1)N(C)C (centres undefined) | · | · | 5 | 1 | 2 | -1
CN1CCCC1CCNc1ccc2c(=O)c3ccccc3oc2c1 (centres undefined) | i | i | -9 | + | 31* | 2
CN1/C(=C\C=Nc2cc(S(=O)(=O)N3CCOCC3)ccc2N2CCOCC2)C(C)(C)c2ccccc21 | 2 | 1 | -1 | -7 | 41* | 1
Cc1nc(N)sc1C(=O)N/N=C/c1ccccc1[N+](=O)[O-] | -2 | 0 | -2 | 2 | 22 | 3
COc1ccccc1CN1CC(C(=O)NCC2(O)CCCCC2)CCC1=O (centres undefined) | · | -6 | · | 3 | 1 | ·
CCN(CC)c1ccc(C(=O)N/N=C(\C)c2ccc(OC)c(OC)c2)cc1 | -3 | i | 7 | -2 | 32* | 2
COc1ccc(/C=N/NC(=S)Nc2cccc(C(=O)O)c2)cc1OC | 0 | 0 | -7 | 7 | 50* | 2
Cc1ccc(C2c3c(oc4ccc(Cl)cc4c3=O)C(=O)N2CCCN2CCOCC2)o1 (centres undefined) | 36* | · | 1 | · | · | 2
CC(=O)NC1C(=O)N(CCc2ccccc2)c2ccc(Br)cc21 (centres undefined) | · | 1 | · | 2 | 4 | ·
O=C(Nc1ccccc1O)C(c1ccccc1)c1ccccc1 | 11 | -1 | -6 | -1 | -9 | -2
N#Cc1cnc(Nc2nc3ccccc3o2)nc1-c1ccccc1 | -2 | i | 0 | -5 | 33* | 0
CC1(C)Cc2c(sc3ncnc(N)c23)CO1 | 1 | i | 2 | 2 | -12 | -2
CN1CCC[C@H]1CCNc1ccc2c(=O)c3ccccc3n(C)c2c1 | · | 0 | · | 187* | 33* | ·
COc1ccc(C(Cl)=C(C=O)c2ccc(OC)c(OC)c2)cc1OC | · | · | · | -1 | · | ·
CCCN1CNc2c(c(=O)[nH]c(=S)n2-c2ccc(Cl)cc2)C1 | -3 | i | 2 | -1 | -3 | 1
COCCCNC(=O)c1cc2cc3cc(OC)ccc3nc2o1 | -6 | i | 1 | 122* | 9 | 5
CN1CCN(CCCNC(=O)c2ccc3c(c2)N(Cc2ccccc2)CCS3)CC1 | -4 | 0 | 2 | 190* | 9 | 1
COc1ccc(/C=N/NC(=O)c2c(C)nc3ccccn23)cc1[N+](=O)[O-] | -1 | 0 | 0 | 1 | 38* | 0
COC(=O)c1c(-c2ccc(S(C)(=O)=O)cc2)sc2cc(OC)ccc12 | · | -1 | -6 | 190* | 13 | -2
COCCCNc1oc(-c2ccccc2Cl)nc1C#N | -1 | -3 | 6 | 8 | 16 | 0
CC1CCCC(C)N1C(=O)CSc1ncccn1 (centres undefined) | · | 0 | -3 | 0 | -1 | -4
